Compounds with a hit are over-represented: about 17% of the library has one in this group of screens.
TDP1 cell noCPT: qHTS for Inhibitors of human tyrosyl-DNA phosphodiesterase 1 (TDP1): qHTS in cells in absence of CPT; DT40 Tdp1-/- hTDP1 cells, no CPT, ATP luminescence, 48 h; Potency, µM (doses to about 46.2 µM), inactives show at the highest dose activity change, negative = growth inhibition, hits mostly inhibitors; actives 15% (n = 420,000); AID 686978, 2013; also: % is scaled to controls: 0 for no effect and ±100 for the full control effect; nearly all actives have a fitted effect of over 55% in size
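Camptothecin absent (DMSO only). Human TDP1-complemented DT40 knockout cells, 400 cells/well, 37 °C for minimum 48 hr; ATP measured via CellTiter-Glo, 30 min dark incubation, luminescence.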
TDP1 cell CPT: DT40-hTDP1 cell growth loss with CPT | chicken DT40 Tdp1-/-;hTDP1 cells + 20 nM CPT, ATP luminescence, 48 h | Potency, µM (top dose mostly 46.2 µM), for the others: at the top dose activity change, negative = growth inhibition, hits mostly inhibitors | actives 12% (n = 420,000) | AID 686979; also: % is scaled to controls: 0 for no effect and ±100 for the full control effect; nearly all actives have a fitted effect of over 55% in size
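Chicken DT40 Tdp1-/- cells stably complemented with human TDP1 were seeded at 400 cells/well in medium containing 20 nM camptothecin, exposed to pin-transferred compounds, and grown at 37 °C for at least 48 hr. Viability was read as ATP luminescence.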
ClpP mod: qHTS Assay for Activators of ClpP | ATP-dependent Clp protease proteolytic subunit (Bacillus subtilis (strain 168)), P80244 | purified B. subtilis ClpP, FRET peptide cleavage, 20 min | Potency, µM (titrated, usually from 57.5 µM), inactives show at the top dose activity change, negative = active | actives 1.9% (n = 340,000) | AID 651965, 2013; active = well fitted falling curve with a large enough effect; inconclusive = small, poorly fitted or top-dose-only effect; inactive = no such curve, though single readings can be large or run the other way; also: the source files actives as falling curves though it sought activators and does not explain the sign; nearly all actives have a fitted effect of over 65% in size
Target sequence (P80244 whole entry, looked up): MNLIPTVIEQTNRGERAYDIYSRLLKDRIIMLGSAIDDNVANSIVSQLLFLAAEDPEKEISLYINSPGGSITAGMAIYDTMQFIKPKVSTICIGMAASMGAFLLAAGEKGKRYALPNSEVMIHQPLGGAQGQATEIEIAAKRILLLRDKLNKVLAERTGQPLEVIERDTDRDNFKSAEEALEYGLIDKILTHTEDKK
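Buffer: 100 mM Tris/HCl pH8, 100 mM KCl, 0.05% low protease BSA, 2.5% glycerol, 0.01% Tween-20. ClpP 10 microg/mL final; 20 min RT; delta FRET normalized to ADEP and DMSO controls.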
TDP1 inh: blocks human tyrosyl-DNA phosphodiesterase 1. Q9NUW8. recombinant TDP1, AlphaScreen DNA substrate cleavage. Potency, µM (titrated, usually from 130 µM), for the others: top-dose activity change, negative = inhibition, usual class: inhibitors. actives 0.28% (n = 350,000). AID 485290; also: % is scaled to controls: 0 for no effect and ±100 for the full control effect; nearly all actives have a fitted effect of over 40% in size
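Here, a 5' biotin and 3' phosphotyrosine-FITC DNA oligonucleotide reports Tdp1 activity: intact substrate bridges AlphaScreen beads, while cleavage leaves a 3' phosphate and drops signal. All incubations at room temperature.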
Active calls of the source: *; ? = inconclusive; . = no result shown; [ ] = remark or other dose. Unless noted, calls follow the shape of the dose curve; as a rule, active = well fitted curve in the direction sought with a large enough effect; inconclusive = small, poorly fitted or top-dose-only effect, or another doubt; inactive = no such curve, though single readings can be large; an effect the other way counts as inactive or inconclusive. Potency is read from the fitted curve at half-maximal effect.

SMILES	TDP1 cell noCPT	TDP1 cell CPT	ClpP mod	TDP1 inh
Cc1cc(N2CCN(C)CC2)nc2ccc(NC(=S)N3CCC4(CC3)OCCO4)cc12	5%	16%	.	1%
NCC(O)(c1ccc(Cl)cc1)c1ccc(Cl)cc1	10µM*	16µM*	-1%	0%
C[C@H](NC(=O)[C@@H]1CCCN1C(=O)[C@@H]1CCCN1C(=O)c1cccc(Cl)c1)c1ccccc1	-27%	?	1%	.
CCCCCCC(=O)NC(Nc1ccc(S(N)(=O)=O)cc1)C(Cl)(Cl)Cl (stereo not given)	?	?	0%	4%
Cc1c(C(=O)N2CCCCC2)c(S(=O)(=O)N(C)Cc2ccccc2)c(C)n1C	4%	-12%	0%	6%
COc1ccccc1NC(=O)CN1C(=O)C2(SCC(=O)N2c2ccc(C)c(C)c2)c2ccccc21 (stereo not given)	?	?	-3%	3%
Cc1c(-c2nsc(NC(=O)c3cccs3)n2)nnn1-c1ccc(Br)cc1	?	?	-14%	-3%
O=S(=O)(Nc1c(S(=O)(=O)c2ccccc2)c2nc3ccccc3nc2n1C1CCCCC1)c1ccccc1	5.2µM*	9.2µM*	?	-1%
CC1CC(C)C(=O)C(C(CC2CC(=O)NC(=O)C2)OC(=O)CC(=O)c2ccccc2)C1 (stereo not given)	0.41µM*	0.37µM*	.	.
CCOc1ccc(S(=O)(=O)n2nc(C)cc2C)c2ccccc12	?	23µM*	-8%	1%
Cc1cnc(C(=O)NCc2c(C)ncc3c2CCN(C(=O)/C=C/c2cccs2)C3)cn1	-18%	0.0046µM*	.	.
CCOc1cc(NC(=S)Nc2ccccc2)c(OCC)cc1NC(=O)c1ccccc1	26µM*	18µM*	-20%	10%
O=C(NCc1ccccn1)Nc1cccc(Cl)c1	0%	-9%	-1%	10%
COc1ccc(OC)c(Nc2ncnc3ccc(Br)cc23)c1	?	?	31%	-1%
Cc1ccc(N2CCN(S(=O)(=O)c3cc(C(=O)Nc4cc(Cl)cc(Cl)c4)ccc3F)CC2C)cc1 (stereo not given)	16µM*	?	-2%	8%
Cc1cccc(N2CCN(C(=O)CCS(=O)(=O)c3ccc4c(c3)CC(=O)N4C)CC2C)c1 (stereo not given)	?	16µM*	0%	3%
CC1=N/C(=C\c2ccc([N+](=O)[O-])cc2)C(=O)N1c1ccc(Cl)cc1	?	?	-1%	-4%
COc1ccccc1-c1c(C)nn2c(-c3ccccc3)cc(-c3ccccc3)nc12	-26%	-5%	0%	-1%
COc1ccc(-c2cc(-c3ccccc3)nc(N)n2)c(O)c1	?	?	-3%	.
O=C(C1CCC(C(=O)N2CCc3ccccc32)CC1)N1CCc2ccccc21 (stereo not given)	?	-10%	-6%	-1%
Cc1coc2cc3oc(=O)c(CC(=O)NCc4ccc(F)cc4)c(C)c3cc12	5.8µM*	6.5µM*	?	0%
O=C1CCN(S(=O)(=O)c2ccccc2)N1	9%	-1%	-1%	-4%
COc1cccc(-n2c(=O)c3sccc3n(Cc3cc(=O)n4cc(Cl)ccc4n3)c2=O)c1	-6%	-7%	4%	5%
Cc1cc(N2CCN(c3ccccc3)CC2)n2ncnc2n1	?	-22%	-7%	-2%
O=C(NCCc1c[nH]c2ccccc12)c1cccc(S(=O)(=O)Nc2ccccc2Cl)c1	?	-20%	1%	6%
SMILES	TDP1 cell noCPT	TDP1 cell CPT	ClpP mod	TDP1 inh
COC(=O)c1ccc(NC(=O)CCn2cnnn2)cc1	7%	5%	0%	6%
CSc1nnc(Cn2c(=O)sc3ccccc32)n1-c1ccccc1C	18µM*	?	-1%	.
Cc1cc(C)c2c(CN3CCCCC3)cc(=O)oc2c1	-19%	4%	.	.
COc1cccc(NC(=O)Nc2nc(SC)ns2)c1	?	9.2µM*	.	4%
COC(=O)c1ccc(NC(=O)CC2C(=O)N(c3ccc(Cl)cc3)C(=O)N2Cc2ccco2)cc1 (stereo not given)	18µM*	16µM*	-4%	11%
CCc1noc(C)c1C(=O)Nc1ccc(C)c(S(=O)(=O)N2CCCCCC2)c1	?	16µM*	-5%	.
Cc1ccc(NC(=O)N2CC=C(c3c[nH]c4ccccc34)CC2)cc1Cl	10µM*	18µM*	-15%	6%
COc1ccc(CC2(CO)COc3ccccc3C2=O)cc1 (stereo not given)	16µM*	?	1%	.
O=C(C1CC1)N1CCN(c2nc3ccccc3s2)CC1	-11%	-24%	1%	0%
O=C1NC(c2ccccc2)=C(c2ccccc2)C1=O	-5%	-12%	-1%	-4%
CN(CC(=O)Nc1ccc(Cl)cc1)C(=O)c1cccc(S(=O)(=O)NCc2ccccc2)c1	?	?	-3%	-4%
O=[N+]([O-])c1ccc(O)c(/C=N/NC(=S)Nc2ccc(Cl)cc2Cl)c1	21µM*	16µM*	.	12%
c1ccc(Cn2c3ccccc3c3nnc(SCCN4CCCCC4)nc32)cc1	23µM*	23µM*	.	5%
COc1ccc(OC)c(NC(=O)CSc2nccn2-c2cc(C)cc(C)c2)c1	16µM*	15µM*	-1%	11%
O=C(NCCc1cccnc1)c1cc(COc2ccc(F)cc2F)on1	23µM*	?	-4%	1%
O=C(CN1c2ccccc2Sc2ccccc21)N/N=C/c1ccc([N+](=O)[O-])cc1	21µM*	?	-2%	.
Cc1ccc(NC(=O)CCl)cc1S(=O)(=O)N1CCCCCC1	2.6µM*	2.1µM*	.	3%
COC(=O)c1ccc(NC(=O)C(=O)NCC(c2cccnc2)N2CCN(c3ccccc3)CC2)cc1 (stereo not given)	-19%	-20%	1%	9%
Oc1ccc(N2CCN(C(=S)NCCc3ccccc3)CC2)cc1	8.2µM*	6.5µM*	2%	-2%
O=C(CCCCCNc1nc(=S)[nH]c2ccccc12)NCCc1c[nH]c2ccccc12	15µM*	18µM*	3%	6%
Oc1cccc(Nc2nc(-c3ccccc3Cl)nc3ccccc23)c1	13µM*	16µM*	.	.
Cc1ccc(Cl)cc1NC(=O)C(=O)NCC(c1cccnc1)N1CCc2ccccc21 (stereo not given)	13µM*	13µM*	-1%	8%
OCCN1CCN(C2CCC(c3ccc(F)cc3)c3ccc(F)cc32)CC1 (stereo not given)	8.2µM*	?	.	.
Cc1nnc(SCC(=O)NC23CC4CC(CC(C4)C2)C3)s1	-10%	-21%	.	-5%
